Assay [1] has as its target human Raf-1 Proto-Oncogene, serine/threonine Kinase (RAF1), RAF1 (gene 5894) (UniProt P04049). Kind of assay: NVS_ENZ_hRAF1: NovaScreen (NVS) Enzymatic Assay for human Raf-1 Proto-Oncogene, serine/threonine Kinase (RAF1) (AID 2283216). A digest of the protocol:
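Cell-free recombinant kinase with specific fluorescent substrate, product separated by electrophoretic mobility shift; read 1 h after dosing. Primary screen at 25 uM in duplicate; hits then run in concentration-response up to 50 uM, fitted as loss of signal versus DMSO.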

Assay [2] deals with human Vascular Endothelial Growth Factor Receptor 1 (VEGFR1), FLT1 (gene 2321) (UniProt P17948). Briefly: NVS_ENZ_hVEGFR1: NovaScreen (NVS) Enzymatic Assay for human Vascular Endothelial Growth Factor Receptor 1 (VEGFR1) (AID 2283226). A digest of the protocol:
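Cell-free assay of recombinant human VEGFR1 kinase with substrate, measured 1 h after dosing; fluorescence with electrophoretic mobility-shift separation of substrate and product, referenced to DMSO; primary screen at 25 uM in duplicate, actives then run in concentration series.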

Assay [3] has as its target human Rho Associated Coiled-coil Containing Protein Kinase 1 (ROCK1), ROCK1 (gene 6093) (UniProt Q13464). Briefly: NVS_ENZ_hROCK1: NovaScreen (NVS) Enzymatic Assay for human Rho Associated Coiled-coil Containing Protein Kinase 1 (ROCK1) (AID 2283214). The essentials:
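Cell-free recombinant human ROCK1 activity assay; fluorescent substrate and product separated by electrophoretic mobility shift, read 1 h after dosing. Screened in duplicate at 25 uM; loss of signal versus DMSO baseline scored as inhibition.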

For assay [4], the target named is human Protein Tyrosine Phosphatase Receptor Type M (PTPRM), PTPRM (gene 5797) (UniProt P28827). Briefly: NVS_ENZ_hPTPRM: NovaScreen (NVS) Enzymatic Assay for human Protein Tyrosine Phosphatase Receptor Type M (PTPRM) (AID 2283215). A digest of the protocol:
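Cell-free recombinant PTPRM with fluorogenic substrate; product separated from substrate by electrophoretic mobility shift and read by fluorescence, 1.33 h after dosing. Primary screen single concentration (25 uM) in duplicate; actives retested in concentration series; loss of signal versus DMSO.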

The target in assay [5] is rabbit Imidazoline 2 Central (I2C), CKB (gene 100009085) (UniProt P00567). Kind of assay: NVS_ENZ_rabI2C: NovaScreen (NVS) Enzymatic Assay for rabbit Imidazoline 2 Central (I2C) (AID 2283228). The essentials:
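Rabbit brain membranes, cell-free; readout by filter-based scintillation counting 1.5 hours after dosing, loss of signal vs DMSO. Initial duplicate test at 25 uM, then concentration-response with 50 uM top concentration.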

Assay [6] addresses human Sirtuin 3 (SIRT3), SIRT3 (gene 23410) (UniProt Q9NTG7). Kind of assay: NVS_ENZ_hSIRT3: NovaScreen (NVS) Enzymatic Assay for human Sirtuin 3 (SIRT3) (AID 2283222). A digest of the protocol:
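Cell-free enzyme assay with recombinant protein and fluorescent substrate, product separated by electrophoretic mobility shift; read 1 hour after dosing. Screened in duplicate at 25 uM, then singleton concentration-response up to 50 uM; loss of signal versus DMSO.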

Assay [7] has as its target human SRC Proto-Oncogene, Non-receptor Tyrosine Kinase (SRC), SRC (gene 6714) (UniProt P12931). Briefly: NVS_ENZ_hSRC: NovaScreen (NVS) Enzymatic Assay for human SRC Proto-Oncogene, Non-receptor Tyrosine Kinase (SRC) (AID 2283223). The essentials: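 Cell-free kinase activity assay with fluorescent substrate, product separated by electrophoretic mobility shift, read 1 h after dosing. Duplicate single point at 25 uM, then concentration-response up to 50 uM; loss of signal versus DMSO.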

Assay [8] deals with human Protein Tyrosine Phosphatase Non-receptor Type 6 (PTPN6), PTPN6 (gene 5777) (UniProt P29350). Kind of assay: NVS_ENZ_hPTPN6: NovaScreen (NVS) Enzymatic Assay for human Protein Tyrosine Phosphatase Non-receptor Type 6 (PTPN6) (AID 2283210). A digest of the protocol:
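Cell-free assay with recombinant PTPN6 expressed in SF9 cells, fluorescent substrate, product separated from substrate by electrophoretic mobility shift; read 1.33 hours after dosing. Primary screen in duplicate at 25 uM, actives retested in concentration series; DMSO baseline.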

Assay [9] deals with human Protein Tyrosine Phosphatase Receptor Type B (PTPRB), PTPRB (gene 5787) (UniProt P23467). Kind of assay: NVS_ENZ_hPTPRB: NovaScreen (NVS) Enzymatic Assay for human Protein Tyrosine Phosphatase Receptor Type B (PTPRB) (AID 2283211). A digest of the protocol: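 Recombinant human PTPRB with a fluorescent substrate, product separated by electrophoretic mobility shift; read 1 h after dosing. Primary screen in duplicate at 25 uM; actives then retested in concentration series; loss of signal versus DMSO.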

The target in assay [10] is human Protein Tyrosine Phosphatase Receptor Type F (PTPRF), PTPRF (gene 5792) (UniProt P10586). Kind of assay: NVS_ENZ_hPTPRF: NovaScreen (NVS) Enzymatic Assay for human Protein Tyrosine Phosphatase Receptor Type F (PTPRF) (AID 2283213). A digest of the protocol:
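Cell-free fluorescence enzyme assay with recombinant protein and substrate; product separated by electrophoretic mobility shift. Read 1 h after dosing, single 25 uM duplicate screen, then concentration-response up to 50 uM; loss of signal vs DMSO.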

The target of assay [11] is human Tyrosine Protein Kinase Receptor Tie-2 (Tie2), TEK (gene 7010) (UniProt Q02763). Kind of assay: NVS_ENZ_hTie2: NovaScreen (NVS) Enzymatic Assay for human Tyrosine Protein Kinase Receptor Tie-2 (Tie2) (AID 2283225). The essentials: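 Recombinant human Tie2 kinase activity was read cell-free by fluorescence with electrophoretic mobility shift, 1 hour after dosing. The screen used 25 uM in duplicate, then concentration-response up to 50 uM. Signal loss was scored against DMSO.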

In assay [12] the target is human Protein Tyrosine Phosphatase Non-receptor Type 4 (PTPN4), PTPN4 (gene 5775) (UniProt P29074). Briefly: NVS_ENZ_hPTPN4: NovaScreen (NVS) Enzymatic Assay for human Protein Tyrosine Phosphatase Non-receptor Type 4 (PTPN4) (AID 2283208). The essentials:
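Cell-free assay of PTPN4 expressed in Sf9 cells, using a fluorescent substrate with product separated by mobility shift; read 1.33 h after dosing. Single-point screen at 25 uM, then concentration-response up to 50 uM. Loss of signal relative to DMSO.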

For assay [13], the target named is human Vascular Endothelial Growth Factor Receptor 3 (VEGFR3), FLT4 (gene 2324) (UniProt P35916). Kind of assay: NVS_ENZ_hVEGFR3: NovaScreen (NVS) Enzymatic Assay for human Vascular Endothelial Growth Factor Receptor 3 (VEGFR3) (AID 2283229). The essentials: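 Cell-free recombinant VEGFR3 kinase reaction with fluorescent substrate, read 1 h after dosing by electrophoretic mobility shift separation of substrate and product. Single-concentration duplicate screen at 25 uM, then concentration-response up to 50 uM; loss of activity versus DMSO.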

Assay [14] has as its target human Sirtuin 2 (SIRT2), SIRT2 (gene 22933) (UniProt Q8IXJ6). Kind of assay: NVS_ENZ_hSIRT2: NovaScreen (NVS) Enzymatic Assay for human Sirtuin 2 (SIRT2) (AID 2283217). A digest of the protocol: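 Cell-free recombinant human SIRT2, fluorescent substrate with product separated by electrophoretic mobility shift, 1 hr. Screened in duplicate at 25 uM; hits rerun singly in concentration-response up to 50 uM, relative to DMSO.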

Assay [15] addresses sheep Cyclooxygenase-2 (Cox2), PTGS2 (gene 443460) (UniProt P79208). Briefly: NVS_ENZ_oCOX2: NovaScreen (NVS) Enzymatic Assay for sheep Cyclooxygenase-2 (Cox2) (AID 2283231). The essentials:
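Enzyme extracted from ovine placenta tested cell-free; activity read colorimetrically by absorbance 0.66 hour after dosing. Primary screen in duplicate at 25 uM; hits rerun as concentration series to 50 uM, loss of signal versus DMSO baseline.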

Structures are written as SMILES. Results filed as inconclusive are left out. Activity calls are given as the source filed them. Rule for the calls: active = hit-call score of the fitted dose curve at least 0.9, where 1 is the maximum; inconclusive = response in the unintended direction; inactive = score below 0.9.

Sequence of human Sirtuin 3 (SIRT3), SIRT3 (gene 23410) (Q9NTG7 whole entry, looked up): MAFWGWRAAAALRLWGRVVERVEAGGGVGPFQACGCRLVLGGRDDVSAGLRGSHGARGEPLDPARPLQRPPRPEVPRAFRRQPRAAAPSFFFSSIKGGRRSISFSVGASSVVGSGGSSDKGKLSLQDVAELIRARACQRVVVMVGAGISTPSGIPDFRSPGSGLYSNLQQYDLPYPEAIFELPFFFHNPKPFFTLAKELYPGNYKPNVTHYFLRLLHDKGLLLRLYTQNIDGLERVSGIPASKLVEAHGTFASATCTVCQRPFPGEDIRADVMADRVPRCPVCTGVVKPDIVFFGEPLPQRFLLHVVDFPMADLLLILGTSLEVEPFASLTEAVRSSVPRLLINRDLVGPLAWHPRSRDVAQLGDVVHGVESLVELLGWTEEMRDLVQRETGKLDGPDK
Sequence of human Raf-1 Proto-Oncogene, serine/threonine Kinase (RAF1), RAF1 (gene 5894) (P04049 whole entry, looked up): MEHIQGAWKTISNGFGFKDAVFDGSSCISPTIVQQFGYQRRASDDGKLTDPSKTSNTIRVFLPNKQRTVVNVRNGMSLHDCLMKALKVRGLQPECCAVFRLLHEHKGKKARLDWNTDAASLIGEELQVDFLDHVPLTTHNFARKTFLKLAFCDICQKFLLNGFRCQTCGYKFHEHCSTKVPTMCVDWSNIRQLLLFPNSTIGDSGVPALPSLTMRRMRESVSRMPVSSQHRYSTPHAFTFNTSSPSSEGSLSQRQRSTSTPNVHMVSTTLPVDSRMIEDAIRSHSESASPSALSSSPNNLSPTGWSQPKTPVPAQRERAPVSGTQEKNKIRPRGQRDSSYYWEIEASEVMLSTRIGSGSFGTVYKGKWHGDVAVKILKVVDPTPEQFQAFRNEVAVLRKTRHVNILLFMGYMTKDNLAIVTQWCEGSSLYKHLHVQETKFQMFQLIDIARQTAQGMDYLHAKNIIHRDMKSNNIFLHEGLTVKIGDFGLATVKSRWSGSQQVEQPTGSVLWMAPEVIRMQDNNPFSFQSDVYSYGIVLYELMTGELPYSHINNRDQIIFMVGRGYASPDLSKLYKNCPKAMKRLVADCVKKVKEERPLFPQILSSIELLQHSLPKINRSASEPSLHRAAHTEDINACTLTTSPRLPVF
Sequence of human Protein Tyrosine Phosphatase Receptor Type M (PTPRM), PTPRM (gene 5797) (P28827 whole entry, looked up): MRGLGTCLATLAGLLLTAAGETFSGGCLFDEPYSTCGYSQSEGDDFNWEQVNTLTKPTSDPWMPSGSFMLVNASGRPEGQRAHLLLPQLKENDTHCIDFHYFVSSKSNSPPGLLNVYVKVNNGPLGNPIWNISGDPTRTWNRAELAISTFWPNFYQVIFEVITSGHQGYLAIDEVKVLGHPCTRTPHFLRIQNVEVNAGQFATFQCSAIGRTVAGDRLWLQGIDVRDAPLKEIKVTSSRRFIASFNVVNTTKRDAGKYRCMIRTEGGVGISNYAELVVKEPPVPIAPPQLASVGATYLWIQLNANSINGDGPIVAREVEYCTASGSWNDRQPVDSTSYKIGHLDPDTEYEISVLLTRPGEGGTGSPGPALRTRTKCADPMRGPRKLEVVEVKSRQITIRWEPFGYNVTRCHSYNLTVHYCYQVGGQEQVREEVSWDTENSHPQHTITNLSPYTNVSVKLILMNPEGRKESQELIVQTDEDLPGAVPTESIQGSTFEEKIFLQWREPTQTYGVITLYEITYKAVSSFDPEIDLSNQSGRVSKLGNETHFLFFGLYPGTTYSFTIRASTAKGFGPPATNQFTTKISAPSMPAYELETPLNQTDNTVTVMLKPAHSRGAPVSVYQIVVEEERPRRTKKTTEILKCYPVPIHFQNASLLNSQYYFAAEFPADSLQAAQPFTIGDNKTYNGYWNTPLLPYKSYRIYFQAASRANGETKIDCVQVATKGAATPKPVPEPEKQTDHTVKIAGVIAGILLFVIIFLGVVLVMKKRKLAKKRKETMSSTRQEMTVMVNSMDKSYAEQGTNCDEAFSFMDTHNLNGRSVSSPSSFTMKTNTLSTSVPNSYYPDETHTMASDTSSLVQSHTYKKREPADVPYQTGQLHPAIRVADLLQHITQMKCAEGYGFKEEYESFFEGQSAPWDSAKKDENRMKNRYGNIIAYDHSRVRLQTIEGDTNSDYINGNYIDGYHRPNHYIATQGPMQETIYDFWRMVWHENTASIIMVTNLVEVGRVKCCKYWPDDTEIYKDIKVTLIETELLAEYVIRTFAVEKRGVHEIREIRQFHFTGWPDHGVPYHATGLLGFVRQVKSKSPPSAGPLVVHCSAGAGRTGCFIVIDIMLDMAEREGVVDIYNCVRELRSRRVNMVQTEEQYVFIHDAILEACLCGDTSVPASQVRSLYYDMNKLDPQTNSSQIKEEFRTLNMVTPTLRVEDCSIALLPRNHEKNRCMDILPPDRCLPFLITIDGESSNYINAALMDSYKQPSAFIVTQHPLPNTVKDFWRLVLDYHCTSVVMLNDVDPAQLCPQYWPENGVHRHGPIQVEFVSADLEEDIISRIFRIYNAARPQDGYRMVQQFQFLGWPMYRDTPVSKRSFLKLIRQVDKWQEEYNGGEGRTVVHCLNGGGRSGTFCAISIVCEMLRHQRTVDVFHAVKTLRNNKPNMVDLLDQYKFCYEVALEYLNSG
Sequence of human Protein Tyrosine Phosphatase Receptor Type F (PTPRF), PTPRF (gene 5792) (P10586 whole entry, looked up): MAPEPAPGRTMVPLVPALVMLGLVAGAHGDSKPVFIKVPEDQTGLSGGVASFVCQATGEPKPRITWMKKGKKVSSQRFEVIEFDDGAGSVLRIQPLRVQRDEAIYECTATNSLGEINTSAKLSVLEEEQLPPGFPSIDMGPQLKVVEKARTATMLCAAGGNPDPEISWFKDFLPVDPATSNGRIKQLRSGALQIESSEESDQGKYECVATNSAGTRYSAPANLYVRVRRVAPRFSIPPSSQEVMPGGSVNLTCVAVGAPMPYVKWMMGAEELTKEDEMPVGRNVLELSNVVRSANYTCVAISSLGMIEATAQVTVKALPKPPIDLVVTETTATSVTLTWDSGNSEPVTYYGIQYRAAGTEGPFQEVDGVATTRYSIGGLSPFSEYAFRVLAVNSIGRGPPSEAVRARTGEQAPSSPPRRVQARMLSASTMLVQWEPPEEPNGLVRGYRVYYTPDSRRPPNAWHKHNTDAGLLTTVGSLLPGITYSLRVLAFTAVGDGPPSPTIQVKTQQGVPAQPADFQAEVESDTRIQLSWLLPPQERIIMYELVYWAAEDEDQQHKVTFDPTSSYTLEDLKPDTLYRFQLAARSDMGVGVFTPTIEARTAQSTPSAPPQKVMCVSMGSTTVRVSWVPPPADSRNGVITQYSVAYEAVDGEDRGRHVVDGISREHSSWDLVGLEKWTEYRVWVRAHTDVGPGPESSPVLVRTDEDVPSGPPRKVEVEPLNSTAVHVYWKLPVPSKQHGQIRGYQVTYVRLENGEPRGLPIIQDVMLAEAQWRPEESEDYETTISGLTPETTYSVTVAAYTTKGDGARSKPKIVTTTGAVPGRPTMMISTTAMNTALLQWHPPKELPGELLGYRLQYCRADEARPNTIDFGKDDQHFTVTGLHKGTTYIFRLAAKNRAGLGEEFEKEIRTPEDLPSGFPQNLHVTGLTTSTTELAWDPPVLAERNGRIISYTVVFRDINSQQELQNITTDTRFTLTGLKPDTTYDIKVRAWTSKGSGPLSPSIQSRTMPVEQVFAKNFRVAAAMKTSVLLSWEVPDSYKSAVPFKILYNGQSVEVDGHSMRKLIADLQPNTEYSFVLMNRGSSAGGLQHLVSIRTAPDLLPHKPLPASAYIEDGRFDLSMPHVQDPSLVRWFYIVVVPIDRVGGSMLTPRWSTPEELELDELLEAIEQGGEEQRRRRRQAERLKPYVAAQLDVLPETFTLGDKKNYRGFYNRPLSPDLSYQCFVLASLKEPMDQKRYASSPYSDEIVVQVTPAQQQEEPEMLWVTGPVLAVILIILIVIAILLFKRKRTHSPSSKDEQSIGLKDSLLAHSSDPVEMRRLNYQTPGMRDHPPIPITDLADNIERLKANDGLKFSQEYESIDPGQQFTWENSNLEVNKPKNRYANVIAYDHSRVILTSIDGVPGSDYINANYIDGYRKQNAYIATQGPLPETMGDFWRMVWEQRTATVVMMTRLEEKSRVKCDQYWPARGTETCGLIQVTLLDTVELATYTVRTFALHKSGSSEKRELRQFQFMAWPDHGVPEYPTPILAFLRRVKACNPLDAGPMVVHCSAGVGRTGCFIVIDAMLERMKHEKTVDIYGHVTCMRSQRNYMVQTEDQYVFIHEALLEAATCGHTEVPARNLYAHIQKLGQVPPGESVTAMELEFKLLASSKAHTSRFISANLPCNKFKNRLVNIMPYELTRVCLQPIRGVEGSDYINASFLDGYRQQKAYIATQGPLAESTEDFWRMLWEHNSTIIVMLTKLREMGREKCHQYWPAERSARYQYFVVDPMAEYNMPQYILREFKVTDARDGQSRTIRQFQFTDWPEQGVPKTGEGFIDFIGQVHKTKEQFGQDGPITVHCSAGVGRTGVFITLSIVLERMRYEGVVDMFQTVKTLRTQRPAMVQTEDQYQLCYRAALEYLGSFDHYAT
Sequence of human Sirtuin 2 (SIRT2), SIRT2 (gene 22933) (Q8IXJ6 whole entry, looked up): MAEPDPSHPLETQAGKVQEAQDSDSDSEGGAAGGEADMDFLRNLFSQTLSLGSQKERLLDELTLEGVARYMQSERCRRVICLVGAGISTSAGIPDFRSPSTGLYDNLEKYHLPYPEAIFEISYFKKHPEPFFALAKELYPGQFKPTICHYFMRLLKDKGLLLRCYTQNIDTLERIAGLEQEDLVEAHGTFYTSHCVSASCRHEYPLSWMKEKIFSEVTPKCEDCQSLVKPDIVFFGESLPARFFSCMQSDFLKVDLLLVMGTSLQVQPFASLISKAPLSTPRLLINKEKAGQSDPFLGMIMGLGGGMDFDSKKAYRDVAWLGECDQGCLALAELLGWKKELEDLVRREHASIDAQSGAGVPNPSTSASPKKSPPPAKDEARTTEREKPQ

In the case of `CCCOCC(=Nc1ccc(Cl)cc1C(F)(F)F)n1ccnc1`, the compound was classed as inactive in assay [1]. Still for that read-out and setting: as for `CN(C)NC(=O)CCC(=O)O`, the entry is “inactive”.

As for `CCOP(=S)(OCC)SCCSCC`, in [2], the compound was classed as inactive.

On to `CNC(=O)ON=C(SC)C(=O)N(C)C`, for which, in assay [3], the outcome was inactive.

On to `Nc1c(Cl)cc([N+](=O)[O-])cc1Cl`, for which, in [4], the outcome was inactive. With `CC1(C(=O)Nc2ccc(O)c(Cl)c2Cl)CCCCC1`, the compound was called inactive in assay [3] and in assay [4]. As usually defined, the AC50 is the concentration giving half of the maximal activity seen. Take `CCC(=O)Nc1ccc(Cl)c(Cl)c1`: in assay [3], the result was inactive. For the same compound, in [5], the concentration at half-maximal activity (AC50) was 15.7 µM (active). `CC(C)[C@H](C(=O)O[C@H](C#N)c1cccc(Oc2ccccc2)c1)c1ccc(Cl)cc1`: the result in [6] and in [7] was inactive.

For the compound `S=C1NCCN1`, the result in assay [8], in assay [9], in [10] and in [11] was inactive. Regarding `CCNc1nc(Cl)nc(NC(C)(C)C#N)n1`, the compound was classed as inactive in [7]. For `COc1ccc(C(=CC(=O)N2CCOCC2)c2ccc(Cl)cc2)cc1OC`, the outcome in assay [6] was inactive. Regarding `Cc1ccn2nc(S(=O)(=O)Nc3c(F)cccc3F)nc2n1`, the result in assay [12] was inactive.

As for `CCC(=NOC/C=C/Cl)C1=C(O)CC(C2CCOCC2)CC1=O` (stereo not drawn), the outcome in assay [13] was inactive. On to `CN(C)C(=O)Nc1cccc(C(F)(F)F)c1`, for which, in assay [1], the result was inactive. Turning to `CC(=NC#N)N(C)Cc1ccc(Cl)nc1`, the compound was called inactive in assay [10]. Take `O=C(O)c1cc(Oc2ccc(C(F)(F)F)cc2Cl)ccc1[N+](=O)[O-]`: in assay [14], the call was inactive.

In the case of `CCCCSP(=O)(SCCCC)SCCCC`, in assay [10], the outcome was inactive. With `FC(F)C(F)(F)OCC(Cn1cncn1)c1ccc(Cl)cc1Cl` (stereo not drawn), the AC50 in [14] is 14.6 µM (active); in assay [6], 25 µM (active); in assay [15], 0.67 µM (active). `O=[N+]([O-])c1cc(C(F)(F)F)c(Cl)c([N+](=O)[O-])c1Nc1ncc(C(F)(F)F)cc1Cl`: the compound was classed as inactive in assay [4] and in assay [11].

The record behind these values is PubChem BioAssay (EPA / NIEHS).
